Results published in the supplement of paper PMC10646978.
± gives the standard deviation.

How the values were obtained:
Conditions in all cases: modulator concentration 10 µM
[1] = tested on: RAW-Dual (murine macrophage reporter line); test: NF-kB reporter (SEAP) activity fold change vs agonist alone; higher = enhanced NF-kB activity
How it was run: (§1)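 Compound reached 10 μM final in each well by pin transfer, onto RAW-Dual murine macrophage reporter cells seeded at 50 000 per well in 384-well plates. After 1 hour at 37 °C, the cells were stimulated overnight with a PRR agonist. SEAP in the supernatant was read with QUANTI-Blue at 620 nm absorbance for NF-κB, and Lucia luciferase was read with QUANTI-Luc luminescence for IRF. Each signal was turned into fold change against the mean agonist-only control on the same plate, and two replicate plates were averaged with propagated errors.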

[2] = tested on: RAW-Dual (murine macrophage reporter line); test: IRF reporter (Lucia luciferase) activity fold change vs agonist alone; higher = enhanced IRF activity
How it was run: as §1

[3] = tested on: RAW-Dual (murine macrophage reporter line); test: viability score (confluency relative to resting cells, overnight) (fraction); higher = more viable, active = viable (0.7 or more)
How it was run: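 Confluency was the readout: RAW-Dual macrophages were imaged with IncuCyte after an overnight exposure to compound at 10 μM final. IncuCyte software produced two masks over all imaged wells. The viability score expresses confluency against resting cells, and both masks had to exceed 70% of resting cells for a compound to meet the cutoff.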

[4] = agonist: CpG ODN 1826 0.5 ug/mL

Row | SMILES | NF-kB reporter [1, 4] | NF-kB reporter ([1]; agonist: LPS 0.1 ug/mL) | NF-kB reporter ([1]; agonist: MPLA […]) | IRF reporter ([2]; agonist: 3'3'-cGAMP 10 ug/mL) | IRF reporter ([2]; agonist: LPS 0.1 ug/mL) | IRF reporter ([2]; agonist: MPLA […]) | viability score [3]
1 | CC1Cc2ccccc2N1C(=O)C1CCCN1S(=O)(=O)c1ccc(Cl)cc1 (configuration not stated) | 0.835 ± 0.043 | 0.905 ± 0.12 | 1.27 ± 0.25 | 1.01 ± 0.061 | 1.22 ± 0.18 | 1.47 ± 0.52 | 0.97 (active)
2 | CCCCn1c(CNC(=O)c2cccs2)nc2ccccc21 | 0.926 ± 0.077 | 0.98 ± 0.06 | 1.03 ± 0.061 | 1.03 ± 0.06 | 1.15 ± 0.093 | 0.921 ± 0.15 | 0.983 (active)
3 | COCCCN1C(=O)C(=Cc2ccc(-c3ccc(Cl)cc3Cl)o2)SC1=S | 0.954 ± 0.054 | 1.01 ± 0.082 | 0.96 ± 0.036 | 1.02 ± 0.052 | 1.01 ± 0.099 | 0.998 ± 0.25 | 1 (active)
4 | Oc1c(Cl)cc(Cl)cc1C=Nc1cc(Cl)cc(Cl)c1 | 0.734 ± 0.14 | 0.915 ± 0.076 | 0.761 ± 0.066 | 0.437 ± 0.019 | 1.05 ± 0.1 | 1.09 ± 0.14 | 0.734 (active)
5 | CC(=NOCCCl)C(C)=NOCCCl | 0.946 ± 0.078 | 1.05 ± 0.13 | 1.21 ± 0.042 | 0.909 ± 0.15 | 1.07 ± 0.045 | 1.59 ± 0.2 | 0.585 (inactive)
6 | CCN(CC)c1ccc2cc(-c3nnc(NCc4ccc(F)cc4)s3)c(=O)oc2c1 | 1.08 ± 0.085 | 0.955 ± 0.059 | 0.906 ± 0.055 | 0.941 ± 0.035 | 1.08 ± 0.13 | 0.981 ± 0.085 | 1.01 (active)
7 | CCC(O)=C(C#N)c1nc2ccccc2n1C | 1.12 ± 0.12 | 0.938 ± 0.061 | 1.18 ± 0.064 | 0.792 ± 0.033 | 1.02 ± 0.07 | 1.37 ± 0.15 | 0.995 (active)
8 | Cc1cccc(N2C(=O)C(=Cc3cccc([N+](=O)[O-])c3)SC2=S)c1C | 0.964 ± 0.1 | 1.02 ± 0.094 | 0.937 ± 0.06 | 0.853 ± 0.035 | 1.57 ± 0.17 | 1.29 ± 0.11 | 0.989 (active)
9 | CNC(=O)c1ccccc1Sc1ccc2c(/C=C/c3ccccn3)n[nH]c2c1 | 0.626 ± 0.11 | 0.729 ± 0.25 | 0.813 ± 0.061 | 0.0229 ± 0.0024 | 0.485 ± 0.12 | 0.259 ± 0.048 | 0.897 (active)
10 | O=C1NC(=O)C(=Cc2ccc(F)cc2)S1 | 0.667 ± 0.052 | 0.951 ± 0.062 | 0.91 ± 0.032 | 0.773 ± 0.16 | 1.02 ± 0.089 | 1.02 ± 0.16 | 0.988 (active)
11 | COc1cccc2c1C(=O)c1c(O)c3c(c(O)c1C2=O)C[C@@](O)(C(=O)CO)C[C@@H]3O[C@H]1C[C@H](N)[C@@H](O)[C@H](C)O1.Cl | 0.114 ± 0.0074 | 0.0523 ± 0.0041 | 0.0992 ± 0.0043 | 0.0174 ± 0.0046 | 0.0179 ± 0.0063 | 0.0142 ± 0.0068 | 0.105 (inactive)
12 | Cl.Cl.Fc1ccc(C(c2ccc(F)cc2)N2CCN(C/C=C/c3ccccc3)CC2)cc1 | 1.06 ± 0.087 | 0.97 ± 0.1 | 1.42 ± 0.3 | 1.06 ± 0.068 | 1.11 ± 0.082 | 1.26 ± 0.14 | 0.999 (active)
13 | c1ccc2[nH]c(-c3cscn3)nc2c1 | 1.14 ± 0.16 | 1.16 ± 0.21 | 0.915 ± 0.055 | 0.81 ± 0.037 | 1.17 ± 0.17 | 1.04 ± 0.13 | 0.995 (active)
14 | CCC(C)(C)C(=O)O[C@H]1C[C@@H](C)C=C2C=C[C@H](C)[C@H](CC[C@@H]3C[C@@H](O)CC(=O)O3)[C@H]21 | 2.33 ± 0.12 | 1.54 ± 0.13 | 1.82 ± 0.084 | 0.599 ± 0.061 | 0.747 ± 0.062 | 0.639 ± 0.17 | 0.219 (inactive)
15 | NN=C1CCCc2c1[nH]c1ccc(Cl)cc21 | 1.07 ± 0.11 | 1.04 ± 0.081 | 1.05 ± 0.056 | 0.505 ± 0.13 | 0.95 ± 0.076 | 0.873 ± 0.12 | 0.99 (active)
16 | C#CCCCCCCCCCCCC(O)CC(O)COC(C)=O (configuration not stated) | 1.1 ± 0.34 | 1.06 ± 0.055 | 1.13 ± 0.083 | 0.832 ± 0.11 | 1.17 ± 0.19 | 1.41 ± 0.19 | 1 (active)
17 | O=C(Nc1ccccc1)NC1CCS(=O)(=O)C1 (configuration not stated) | 1.02 ± 0.096 | 1.09 ± 0.1 | 0.998 ± 0.042 | 0.97 ± 0.054 | 0.889 ± 0.16 | 0.88 ± 0.18 | 0.995 (active)
18 | NS(=O)(=O)c1ccc2c(c1)C1C=CCC1C(C(=O)O)N2 (configuration not stated) | 0.586 ± 0.049 | 0.992 ± 0.15 | 1.01 ± 0.075 | 0.8 ± 0.043 | 0.931 ± 0.055 | 1.01 ± 0.089 | 0.997 (active)
19 | COC(=O)C1=C(C)NC(C)=C(C(=O)OCCN2CCN(C(c3ccccc3)c3ccccc3)CC2)C1c1cccc([N+](=O)[O-])c1 (configuration not stated) | 0.231 ± 0.038 | 0.631 ± 0.07 | 0.89 ± 0.051 | 0.138 ± 0.0049 | 0.949 ± 0.11 | 1.1 ± 0.11 | 0.966 (active)
20 | O=C1CCC(N2C(=O)c3ccccc3C2=O)C(=O)N1 (configuration not stated) | 1.13 ± 0.088 | 1.03 ± 0.16 | 1.04 ± 0.12 | 1.11 ± 0.25 | 0.897 ± 0.054 | 0.863 ± 0.067 | 0.999 (active)
21 | O=C1CC(c2ccc(O)cc2)Oc2cc(O)cc(O)c21 (configuration not stated) | 1.31 ± 0.34 | 1.27 ± 0.17 | 1.21 ± 0.077 | 0.746 ± 0.031 | 1.09 ± 0.14 | 1.13 ± 0.11 | 1 (active)
22 | COc1ccc(S(=O)(=O)NCCn2nc(C(F)(F)F)cc2C2CC2)cc1 | 0.935 ± 0.077 | 1.09 ± 0.083 | 1.04 ± 0.029 | 0.996 ± 0.037 | 0.953 ± 0.096 | 0.834 ± 0.15 | 0.979 (active)
23 | CCOc1nc2cccc(C(=O)O)c2n1Cc1ccc(-c2ccccc2-c2nnn[nH]2)cc1 [Prestw-1258] | 1.29 ± 0.26 | 1.16 ± 0.11 | 0.925 ± 0.074 | 0.918 ± 0.029 | 0.914 ± 0.093 | 1.14 ± 0.14 | 0.995 (active)
24 | CC(C)(C)SCC(O)Cn1c2ccc(Br)cc2c2cc(Br)ccc21 (configuration not stated) | 0.767 ± 0.06 | 0.846 ± 0.1 | 0.91 ± 0.098 | 0.844 ± 0.039 | 1.31 ± 0.079 | 1.4 ± 0.12 | 0.999 (active)
25 | O=C(NCCCCNC(=O)c1cncc(Br)c1)c1cncc(Br)c1 | 0.947 ± 0.053 | 0.973 ± 0.095 | 0.907 ± 0.075 | 0.946 ± 0.038 | 1.37 ± 0.093 | 1.16 ± 0.24 | 0.991 (active)
26 | Ic1ccc(OCCCOc2ncnc3ccccc23)cc1 | 0.781 ± 0.069 | 0.931 ± 0.045 | 1.14 ± 0.12 | 0.963 ± 0.05 | 1.39 ± 0.095 | 1.6 ± 0.2 | 1.02 (active)
